Shown is part of a subset that was picked to be rich in hits.
PD-1 reverse act: activators reversing PD-1 mediated T-cell inhibition; primary human CD4 T cells, PD-L1 beads, CellTiter-Glo 96 h; activation, % (concentration not given with the values); 29,000 tested, under 10 active; AID 2316; call rule not given here
NOMO-1 viab: STK33 inhibitor candidate reducing NOMO-1 cell viability. NOMO-1 AML viability, CellTiter-Glo luminescence, 72 h. inhibition, % (test concentration not listed). 37,000 tested, 7.5% active; in the data active = inhibition above about 80%; inconclusive = no clear call, values can overlap the other calls
U2OS ROS induce: cancer cell ROS induction | U2OS ROS induction, H2DCF-DA fluorescence | AID 624156 | 46,000 tested, 2% active | ROS induction (% of piperlongumine), % at 10 µM; in the data active = ROS induction above about 79%, passing the limit was not always enough; inconclusive = no clear call, values can overlap the other calls
Hits are given with their value; 0 = inactive; ? = inconclusive; - = no result shown.

SMILES	PD-1 reverse act	NOMO-1 viab	U2OS ROS induce
CCCCc1c(-c2ccc(O)cc2)[nH]c2nccnc12	0	83	0
C[C@@H]1CCCCO[C@H](CN(C)Cc2ccncc2)[C@@H](C)CN([C@H](C)CO)C(=O)c2cc(NC(=O)Nc3ccc(F)cc3)ccc2O1	0	0	0
Cc1nc(CSc2nc3[nH]ncc3c(=O)n2-c2ccccc2)cs1	-	0	-
COc1ccc(NC(=O)Nc2ccc3c(c2)C(=O)N([C@H](C)CO)C[C@H](C)[C@H](CN(C)Cc2ccc(-c4ccccc4)cc2)O3)cc1	0	0	0
COc1ccc(NC(=O)Nc2cccc3c2O[C@@H](CN(C)S(C)(=O)=O)[C@H](C)CN([C@@H](C)CO)C3=O)cc1	0	0	111.5
N/C(=N/c1nc2ccccc2o1)NC(=O)/C=C/c1ccccc1	-	-	0
C[C@H]1O[C@@H](O[C@H]2[C@@H](O)C[C@H](O[C@H]3[C@@H](O)C[C@H](O[C@H]4CC[C@@]5(C)[C@H](CC[C@@H]6[C@@H]5C[C@@H](O)[C@]5(C)[C@@H](C7=CC(=O)OC7)CC[C@]65O)C4)O[C@@H]3C)O[C@@H]2C)C[C@H](O)[C@@H]1O	-	120	0
Cc1ccc(C(C)C)c(OC(=O)CS(=O)c2ccc(C(F)(F)F)cc2[N+](=O)[O-])c1 (centres undefined)	0	130	?
Cc1ccc(S(=O)(=O)N(C)C[C@H]2OCCCC[C@@H](C)Oc3ccc(NS(=O)(=O)c4cccs4)cc3C(=O)N([C@H](C)CO)C[C@@H]2C)cc1	0	0	0
COc1ccc(C(=O)Nc2ccc(N3CCN(C(=O)OC(C)(C)C)CC3)nc2)cc1	-	-	0
COc1ccc(NC(=O)c2ccn[nH]2)cc1	-	-	0
O=C(C1CCN(c2ncnc3c2sc2cccc(F)c23)CC1)N1CCCCCC1	-	-	0
CC(=O)Nc1ccc(S(=O)(=O)NC2CCCC2)cc1	-	-	0
CC(=O)N1CN(Cc2ccccc2)Cc2c1sc1c2CCCC1	-	-	0
C[C@@H]1CN([C@@H](C)CO)C(=O)c2cccc(NC(=O)c3nc4ccccc4s3)c2O[C@H]1CN(C)S(=O)(=O)c1ccc(Cl)cc1	0	92.9	79.7
COc1cc(NC(=O)COc2cc(Cl)c(Cl)cc2Cl)ccc1NC(=O)c1cc2ccccc2o1	0	?	0
CC1(C)Cc2nc3sc4c(SCC(=O)NCc5ccco5)ncnc4c3cc2CO1	0	127	0
COc1cc(NC(=O)COc2cccc(C)c2C)ccc1NC(=O)c1ccccc1Cl	0	0	0
COc1cc2c(cc1NC(=O)Cc1ccccc1[N+](=O)[O-])oc1ccccc12	0	0	-
COc1ccc(S(=O)(=O)Nc2ccc3c(c2)CC(=O)N([C@H](C)CO)C[C@@H](C)[C@@H](CN(C)Cc2ccc(Cl)c(Cl)c2)O3)cc1	0	114	0
O=C(c1ccc(CSc2cccc3cccnc23)cc1)N1CCOCC1	-	-	0
C[C@@H]1CN([C@@H](C)CO)C(=O)c2cccc(NC(=O)Nc3ccc4c(c3)OCO4)c2O[C@@H]1CN(C)Cc1ccc(Oc2ccccc2)cc1	0	95	0
COC1=CC(=O)OC1C(O)C(O)C(OC(C)=O)c1ccccc1 (centres undefined)	0	0	0
COc1cccc(C=C2C(=O)c3ccccc3C2=O)c1OC(C)C	0	104.5	?
O=C1O[C@@H](c2ccccc2)[C@@H](c2ccccc2)N2[C@@H](c3ccc(OCCO)cc3)[C@]3(C(=O)Nc4ccc(C#CC5=CCCCC5)cc43)[C@@H](C(=O)N3CCN(c4ncccn4)CC3)[C@H]12	-	-	0
SMILES	PD-1 reverse act	NOMO-1 viab	U2OS ROS induce
COc1ccc(C2C3=C(CCCC3=O)N=C3c4ccccc4C(=O)C32)cc1 (centres undefined)	-	-	0
O=C(O)/C=C/c1ccc(N2C(=O)CC(Cc3ccccc3)C2=O)cc1 (centres undefined)	-	-	0
O=C(NCc1ccco1)c1ccccc1C(=O)c1ncc[nH]1	-	-	0
N#C/C(=C\N1CCC(n2cccc2)CC1)S(=O)(=O)c1ccccn1	-	-	0
Cc1cc(N(CC(=O)Nc2ccc(Cl)cc2C)S(C)(=O)=O)ccc1Br	0	87	0
Cc1ccc(/C=N/n2nnnc2N)s1	-	-	0
CN(CC(O)Cn1c2ccccc2c2ccccc21)S(C)(=O)=O (centres undefined)	-	0	-
C[C@H](CO)N1C[C@H](C)[C@H](CN(C)Cc2ccc(C(F)(F)F)cc2)Oc2c(NC(=O)Nc3ccccc3)cccc2C1=O	-	0	0
S=C(NC1CCCCC1)C(=S)NC1CCCCC1	0	0	0
C[C@H]1CN([C@@H](C)CO)C(=O)Cc2cc(NC(=O)Nc3ccc(F)cc3)ccc2O[C@H]1CN(C)S(=O)(=O)c1ccc(Cl)cc1	0	114	0
C[C@@H]1CN([C@H](C)CO)C(=O)Cc2cc(NC(=O)Cc3cn(C)c4ccccc34)ccc2O[C@@H]1CN(C)Cc1ccc2c(c1)OCO2	0	0	0
C[C@@H]1CCCCO[C@H](CN(C)Cc2ccc3c(c2)OCO3)[C@@H](C)CN([C@H](C)CO)C(=O)c2cc(NC(=O)Nc3ccc(C(F)(F)F)cc3)ccc2O1	-	84.4	0
CC(C(=O)O)N1C(=O)/C(=C/c2ccc(Cl)cc2)SC1=S (centres undefined)	-	-	0
COC(=O)C[C@H]1C(C)(C)C2(Cl)O[C@@]34CC2C(=O)[C@]1(C)C3CC[C@]1(C)C4=CC(=O)O[C@H]1c1ccoc1 (some centres undefined)	-	101	0
Cc1c(S(=O)(=O)c2ccc(Cl)cc2)csc1C(=O)N(Cc1ccccc1)Cc1cccnc1	-	-	0
O=C(CSc1ncnc2sc3c(c12)CCCCC3)NCc1ccco1	0	131	0
CCC1Oc2ccc(Cl)cc2N(CC(=O)NCCc2ccccc2)C1=O (centres undefined)	-	-	0
CCOc1ccc(C(=O)c2oc3ccccc3c2NC(=O)c2cc3ccccc3oc2=O)cc1	0	0	0
COc1ccc2c(c1)CCC1C2CC[C@@]2(C)C1CC[C@@H]2O (some centres undefined)	-	0	0
C[C@H](CO)N1C[C@H](C)[C@@H](CN(C)Cc2ccc(C(=O)Nc3ccccc3N)cc2)Oc2ccc(NC(=O)Cc3ccccc3)cc2C1=O	0	0	0
N#Cc1c(-c2ccccc2)cc(-c2cccs2)nc1SCS(=O)Cc1ccccc1 (centres undefined)	-	-	108
c1ccc2c(c1)[nH]c1nc(SCCN3CCOCC3)nnc12	0	0	0
O=C1O[C@H](c2ccccc2)[C@H](c2ccccc2)N2[C@H]1[C@@H](C(=O)O)[C@]1(C(=O)Nc3ccc(C#CC4(O)CCCCCC4)cc31)[C@H]2c1ccc(OCCO)cc1	-	-	0
CC(=O)Nc1cccc(-c2nn3c(C)nnc3s2)c1	0	0	0
COc1c(-c2ccccc2)oc2c(CC=C(C)C)c3c(c(OC)c2c1=O)C=CC(C)(C)O3	-	0	0
SMILES	PD-1 reverse act	NOMO-1 viab	U2OS ROS induce
COCCOC(=O)N1C(=O)[C@@]2(c3ccccc31)[C@H](C(N)=O)[C@H]1C(=O)O[C@H](c3ccccc3)[C@H](c3ccccc3)N1[C@@H]2c1ccc(OCCO)cc1	-	-	124
C[C@H](CO)N1C[C@H](C)[C@@H](CN(C)Cc2ccc(Oc3ccccc3)cc2)Oc2ccc(NC(=O)Nc3ccccc3)cc2C1=O	0	?	0
Cn1c(C(=O)NCCN2CCCCCC2)cc2sccc21	-	-	0
CC1(C)CC(=O)C2=C(C1)Nc1[nH]c(=S)[nH]c(=O)c1C2c1cccs1 (centres undefined)	-	-	0
COc1cccc(OC)c1C(=O)NC(=S)Nc1cccc(-c2nn3c(C)nnc3s2)c1	0	122	0
COc1ccc(CN(CCC(c2ccccc2)c2ccco2)C(C)=O)cc1 (centres undefined)	-	-	0

Source: PubChem (Broad Institute)
